# Test results: ChEMBL document CHEMBL3988442, “University of Dundee, Small-Polar-MMV Screening Library” (2021)
# For some of these results: Measured potencies and affinities stand elsewhere.
# Columns and labels:
# Design in all cases: scale not given: direction of the effect not stated beside the values
# [1] = biological target: Protein translocase subunit SecA (Escherichia coli (strain K12)) (UniProt P10408); assay: Assay to Identify E. coli SecA ATPase Inhibitors; type: functional; conditions: 30 µM
# Sequence of Protein translocase subunit SecA (Escherichia coli (strain K12)) (P10408 whole entry): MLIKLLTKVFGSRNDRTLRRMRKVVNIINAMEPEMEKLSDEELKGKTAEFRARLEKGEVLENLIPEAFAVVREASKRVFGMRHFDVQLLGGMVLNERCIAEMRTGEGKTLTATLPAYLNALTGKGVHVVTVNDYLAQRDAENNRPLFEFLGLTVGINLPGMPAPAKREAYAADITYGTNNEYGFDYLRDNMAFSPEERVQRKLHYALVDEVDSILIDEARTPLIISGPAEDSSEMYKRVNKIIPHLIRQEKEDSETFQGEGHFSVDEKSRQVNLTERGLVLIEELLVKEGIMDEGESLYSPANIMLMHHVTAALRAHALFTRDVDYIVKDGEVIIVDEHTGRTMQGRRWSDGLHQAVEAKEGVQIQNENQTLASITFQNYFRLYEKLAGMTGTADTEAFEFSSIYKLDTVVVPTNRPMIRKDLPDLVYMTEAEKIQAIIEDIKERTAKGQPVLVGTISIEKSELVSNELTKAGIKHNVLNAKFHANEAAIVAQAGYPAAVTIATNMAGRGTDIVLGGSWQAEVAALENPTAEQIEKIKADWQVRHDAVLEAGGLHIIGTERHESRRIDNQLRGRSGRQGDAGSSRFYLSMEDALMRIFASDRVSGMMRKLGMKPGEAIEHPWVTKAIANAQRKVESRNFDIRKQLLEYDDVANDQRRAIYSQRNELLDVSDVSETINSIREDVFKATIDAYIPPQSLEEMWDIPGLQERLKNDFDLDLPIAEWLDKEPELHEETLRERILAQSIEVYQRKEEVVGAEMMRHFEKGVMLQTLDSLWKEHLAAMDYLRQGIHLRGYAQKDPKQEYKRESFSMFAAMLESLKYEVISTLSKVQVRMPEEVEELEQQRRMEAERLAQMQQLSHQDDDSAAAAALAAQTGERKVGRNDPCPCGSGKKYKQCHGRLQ
# [2] = biological target: T1, Ubiquitin-activating enzyme e1, putative (Leishmania donovani (strain BPK282A1)) (UniProt E9BSI1); assay: Leishmania donovani Ubiquitin Activating Enzyme (LdE1); type: functional; conditions: 30 µM
# T1 sequence (whole entry): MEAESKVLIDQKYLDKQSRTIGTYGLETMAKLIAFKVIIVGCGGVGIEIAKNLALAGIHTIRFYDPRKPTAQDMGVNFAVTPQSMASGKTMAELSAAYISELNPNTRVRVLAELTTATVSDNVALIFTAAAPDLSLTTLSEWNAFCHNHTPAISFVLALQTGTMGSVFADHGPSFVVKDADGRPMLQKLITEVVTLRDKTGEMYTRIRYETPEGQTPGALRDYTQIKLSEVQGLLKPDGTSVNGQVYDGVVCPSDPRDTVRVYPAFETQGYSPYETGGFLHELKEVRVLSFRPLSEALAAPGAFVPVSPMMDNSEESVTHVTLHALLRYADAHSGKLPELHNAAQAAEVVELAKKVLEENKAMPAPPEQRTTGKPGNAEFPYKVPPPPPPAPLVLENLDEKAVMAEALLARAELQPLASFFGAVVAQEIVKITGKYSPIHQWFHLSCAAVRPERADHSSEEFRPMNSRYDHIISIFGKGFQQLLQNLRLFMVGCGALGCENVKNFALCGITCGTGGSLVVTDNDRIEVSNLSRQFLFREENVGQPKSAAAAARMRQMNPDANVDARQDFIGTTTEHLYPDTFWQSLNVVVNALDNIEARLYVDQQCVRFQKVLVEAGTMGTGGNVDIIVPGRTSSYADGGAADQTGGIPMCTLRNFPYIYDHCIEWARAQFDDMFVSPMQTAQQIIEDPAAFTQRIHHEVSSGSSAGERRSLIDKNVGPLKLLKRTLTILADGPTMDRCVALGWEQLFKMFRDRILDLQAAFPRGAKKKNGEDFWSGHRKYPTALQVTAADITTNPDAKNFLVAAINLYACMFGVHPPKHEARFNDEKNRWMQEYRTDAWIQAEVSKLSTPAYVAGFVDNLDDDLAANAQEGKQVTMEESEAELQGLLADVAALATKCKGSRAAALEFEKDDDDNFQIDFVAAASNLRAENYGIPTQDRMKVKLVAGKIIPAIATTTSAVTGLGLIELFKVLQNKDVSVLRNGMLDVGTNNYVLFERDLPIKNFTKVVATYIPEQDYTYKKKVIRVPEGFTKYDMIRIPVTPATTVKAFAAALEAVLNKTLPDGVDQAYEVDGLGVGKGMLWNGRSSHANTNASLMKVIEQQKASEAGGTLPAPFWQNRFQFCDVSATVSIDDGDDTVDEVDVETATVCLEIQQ
# [3] = biological target: AMP-activated protein kinase, AMPK (Homo sapiens) (UniProt P54646+O43741+P54619+Q9UGJ0+Q9Y478+Q13131+Q9UGI9); assay: AMP-dependent Kinase enzyme assay. An in vitro enzyme assay that detects ADP turnover that is directly proportional to AMPK activity. This uses naive AMPK that is activated during the assay with MK-8722; type: functional; conditions: 30 µM
# [4] = biological target: Sialic acid-binding Ig-like lectin 9 (Homo sapiens) (UniProt Q9Y336); assay: Hs-Siglec9 ALPHAscreen SOP 20170721; conditions: 10 µM
# Sequence of Sialic acid-binding Ig-like lectin 9 (Homo sapiens) (Q9Y336 whole entry): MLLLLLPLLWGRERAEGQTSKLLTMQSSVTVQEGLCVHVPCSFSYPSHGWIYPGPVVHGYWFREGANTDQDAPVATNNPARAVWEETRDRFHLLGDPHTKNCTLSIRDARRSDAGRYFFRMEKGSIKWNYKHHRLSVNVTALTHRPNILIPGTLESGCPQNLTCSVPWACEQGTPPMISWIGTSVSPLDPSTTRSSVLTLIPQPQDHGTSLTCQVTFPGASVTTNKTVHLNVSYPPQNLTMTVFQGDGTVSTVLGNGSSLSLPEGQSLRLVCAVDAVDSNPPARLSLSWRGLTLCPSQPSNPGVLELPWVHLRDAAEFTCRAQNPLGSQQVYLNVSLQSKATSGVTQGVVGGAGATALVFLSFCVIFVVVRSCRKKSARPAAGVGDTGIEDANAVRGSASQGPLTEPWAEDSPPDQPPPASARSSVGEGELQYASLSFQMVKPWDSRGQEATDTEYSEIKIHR
# Trypanosoma cruzi = assay: Trypanosoma cruzi phosphomannomutase and mannose-1-phosphate guanylyltransferase assay; type: functional; conditions: 10 µM
# [5] = biological target: T2, Arginase-2, mitochondrial (Homo sapiens) (UniProt P78540); assay: in vitro enzyme assay to detect the production of urea directly proportional to the activity of Arginase II; type: functional; conditions: 33.3 µM; also: in the data most compounds retested in dose-response had high values
# T2 sequence (whole entry): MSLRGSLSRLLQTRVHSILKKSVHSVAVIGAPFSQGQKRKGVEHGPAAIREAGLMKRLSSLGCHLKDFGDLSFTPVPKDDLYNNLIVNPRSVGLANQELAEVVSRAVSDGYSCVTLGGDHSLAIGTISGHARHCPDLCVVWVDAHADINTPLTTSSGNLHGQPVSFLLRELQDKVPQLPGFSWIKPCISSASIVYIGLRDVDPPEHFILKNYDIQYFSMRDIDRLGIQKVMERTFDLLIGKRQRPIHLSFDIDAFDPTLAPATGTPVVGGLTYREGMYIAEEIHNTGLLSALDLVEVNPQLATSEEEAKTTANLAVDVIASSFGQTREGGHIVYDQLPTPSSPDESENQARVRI
# [6] = biological target: T3, Proteasome subunit beta (Trypanosoma cruzi) (UniProt O96673); assay: Trypanosoma cruzi proteasome chymotrypsin-like activity (TcProtChymo) assay.; also: in the data most compounds retested in dose-response had high values; type: functional; conditions: 9.37 µM
# T3 sequence (whole entry): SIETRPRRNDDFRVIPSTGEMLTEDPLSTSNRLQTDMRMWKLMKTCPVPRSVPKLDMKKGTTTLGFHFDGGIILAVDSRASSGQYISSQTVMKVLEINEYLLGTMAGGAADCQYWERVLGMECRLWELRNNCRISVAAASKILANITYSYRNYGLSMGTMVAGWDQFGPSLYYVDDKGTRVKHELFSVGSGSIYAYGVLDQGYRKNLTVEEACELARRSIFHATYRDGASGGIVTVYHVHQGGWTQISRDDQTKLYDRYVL
# Homo sapiens = species on record: Homo sapiens; assay: To identify inhibition of the IFN signalling (Jak-Stat) pathway via expression of an eGFP reporter gene under the control of an IFN-stimulated response element (ISRE) containing MxA promoter.; type: functional; conditions: 30 µM
# [7] = biological target: T4, Tyrosyl-tRNA synthetase, putative (Trypanosoma cruzi (strain CL Brener)) (UniProt Q4DSP6); assay: Trypanosoma cruzi tyrosyl tRNA synthetase (TcYRS) _High Tyrosine SOP; type: functional; conditions: 30 µM; also: in the data most compounds retested in dose-response had high values
# T4 sequence (whole entry): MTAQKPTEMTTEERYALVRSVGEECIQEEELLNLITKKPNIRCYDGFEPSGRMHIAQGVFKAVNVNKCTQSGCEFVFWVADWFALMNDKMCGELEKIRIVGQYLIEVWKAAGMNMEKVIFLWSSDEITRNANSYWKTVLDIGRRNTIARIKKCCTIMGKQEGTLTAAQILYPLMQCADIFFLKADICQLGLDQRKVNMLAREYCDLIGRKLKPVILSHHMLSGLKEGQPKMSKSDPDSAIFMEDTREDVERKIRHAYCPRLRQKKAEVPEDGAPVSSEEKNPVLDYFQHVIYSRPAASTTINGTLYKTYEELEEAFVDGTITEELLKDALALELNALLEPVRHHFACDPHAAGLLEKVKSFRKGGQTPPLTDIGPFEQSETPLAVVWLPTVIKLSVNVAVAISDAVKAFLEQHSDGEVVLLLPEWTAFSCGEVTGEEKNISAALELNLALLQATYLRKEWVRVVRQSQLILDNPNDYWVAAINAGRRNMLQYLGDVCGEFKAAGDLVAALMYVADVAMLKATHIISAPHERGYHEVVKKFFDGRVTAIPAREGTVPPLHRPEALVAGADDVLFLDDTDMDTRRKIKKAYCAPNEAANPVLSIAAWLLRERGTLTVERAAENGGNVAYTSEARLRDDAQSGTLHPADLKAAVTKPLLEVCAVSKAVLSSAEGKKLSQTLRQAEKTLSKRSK
# [8] = biological target: T4, Tyrosyl-tRNA synthetase, putative (Trypanosoma cruzi (strain CL Brener)); assay: Trypanosoma cruzi tyrosyl tRNA synthetase (TcYRS) SOP; type: functional; conditions: 30 µM
# [9] = biological target: Chromo domain-containing protein 1 (Saccharomyces cerevisiae (strain ATCC 204508 / S288c) (Baker's yeast)) (UniProt P32657); assay: ScCHD-1 Enzyme Inhibition Assay; type: functional; conditions: 30 µM; also: in the data most compounds retested in dose-response had high values
# Sequence of Chromo domain-containing protein 1 (Saccharomyces cerevisiae (strain ATCC 204508 / S288c) (Baker's yeast)) (P32657 whole entry, the tested form may be a part): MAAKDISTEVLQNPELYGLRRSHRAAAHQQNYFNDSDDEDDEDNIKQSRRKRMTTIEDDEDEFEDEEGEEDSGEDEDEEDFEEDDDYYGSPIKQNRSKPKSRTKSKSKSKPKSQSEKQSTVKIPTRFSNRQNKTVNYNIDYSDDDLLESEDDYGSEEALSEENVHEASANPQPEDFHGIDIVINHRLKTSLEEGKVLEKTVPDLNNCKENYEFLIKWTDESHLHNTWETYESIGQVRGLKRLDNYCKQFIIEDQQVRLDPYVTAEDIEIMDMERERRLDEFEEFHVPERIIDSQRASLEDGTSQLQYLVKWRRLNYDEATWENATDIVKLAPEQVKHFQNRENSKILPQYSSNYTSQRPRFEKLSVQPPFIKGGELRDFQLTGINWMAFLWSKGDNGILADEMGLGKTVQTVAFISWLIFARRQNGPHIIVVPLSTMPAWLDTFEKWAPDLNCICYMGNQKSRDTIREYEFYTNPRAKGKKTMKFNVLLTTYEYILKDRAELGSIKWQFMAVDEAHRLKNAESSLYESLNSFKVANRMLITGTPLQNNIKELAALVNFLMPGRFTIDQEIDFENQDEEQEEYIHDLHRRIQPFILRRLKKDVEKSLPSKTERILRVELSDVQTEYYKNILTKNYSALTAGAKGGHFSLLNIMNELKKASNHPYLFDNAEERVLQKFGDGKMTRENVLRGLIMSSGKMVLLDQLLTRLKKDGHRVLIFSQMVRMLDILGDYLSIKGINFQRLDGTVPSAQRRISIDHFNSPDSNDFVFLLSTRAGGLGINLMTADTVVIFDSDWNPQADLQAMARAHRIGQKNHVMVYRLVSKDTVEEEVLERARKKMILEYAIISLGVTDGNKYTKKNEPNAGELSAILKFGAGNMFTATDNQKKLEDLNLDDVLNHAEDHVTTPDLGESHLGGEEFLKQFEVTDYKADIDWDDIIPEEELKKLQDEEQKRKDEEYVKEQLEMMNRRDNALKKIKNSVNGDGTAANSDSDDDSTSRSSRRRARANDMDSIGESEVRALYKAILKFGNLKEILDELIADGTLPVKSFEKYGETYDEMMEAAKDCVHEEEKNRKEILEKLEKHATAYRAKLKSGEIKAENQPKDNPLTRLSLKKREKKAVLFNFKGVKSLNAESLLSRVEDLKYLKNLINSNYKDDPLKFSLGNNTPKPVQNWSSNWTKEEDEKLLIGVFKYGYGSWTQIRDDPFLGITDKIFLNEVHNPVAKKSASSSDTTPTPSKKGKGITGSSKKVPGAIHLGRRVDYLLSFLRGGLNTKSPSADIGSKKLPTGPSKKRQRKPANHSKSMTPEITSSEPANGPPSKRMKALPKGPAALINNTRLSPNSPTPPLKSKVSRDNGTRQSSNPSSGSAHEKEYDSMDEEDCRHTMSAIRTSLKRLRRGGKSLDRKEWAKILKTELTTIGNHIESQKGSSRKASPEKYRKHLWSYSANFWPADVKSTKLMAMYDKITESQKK
Compound,Percent Effect [1] [%],Percent Effect [2] [%],Percent Effect [3] [%],Percent Effect [4] [%],Percent Effect (Trypanosoma cruzi) [%],Percent Effect [5] [%],Percent Effect [6] [%],Percent Effect (Homo sapiens) [%],Percent Effect [7] [%],Percent Effect [8] [%],Percent Effect [9] [%]
CCC1CCCN(C(=O)Cc2csc(-c3ncccn3)n2)C1 (stereo not given),-2.19,21.1,0.0664,-8.02,5.26,-1.92,24.1,25.1,5.39,17.1,-12.4
Cc1nn(C)cc1C(=O)N1C[C@H]2CC[C@@H]1CN(S(=O)(=O)N(C)C)C2,-0.765,5.33,-1.08,4.66,-8.08,2.6,20.2,13.3,0.546,1.24,-6.02
O=C1CC(c2ccc(F)c(F)c2)c2snc(C(=O)O)c2N1 (stereo not given),-0.493,-6.67,4.23,3.7,-2.36,0.176,2.77,-4.84,2.12,-5.13,-4.62
Cn1ccnc1CN1CCN(CC(O)c2ccc(F)c(F)c2)CC1 (stereo not given),-8.39,10.4,-6.83,-0.647,-6.93,1.42,0.507,29.6,0,-2.44,-2.48
Cc1noc(C)c1CN1CC[C@H]2OCC[C@@H](C(=O)N3CCCO3)[C@@H]2C1,-8.03,16,-5.74,-1.2,5.02,-43.5,14.7,-8.37,-1.04,2.5,-6.96
CCOC(C)c1nc(CN2CCNCC2)cs1 (stereo not given),-3,-8.11,-1.11,0.0763,-3.09,-5.24,6.21,14.6,-1.59,-4.88,-3.79
CC(C)c1noc(C(C)N2CCN(Cc3ccccc3C#N)CC2)n1 (stereo not given),-0.614,-2.63,-8.38,2.79,4.58,-2.52,3.81,10.1,-3.45,3.7,2.36
Cc1nc(CN2CCCC(NCCOCC(F)(F)F)C2)no1 (stereo not given),-6.82,7.59,-4.02,0.79,4.44,-1.52,4.18,-2.76,4.43,8.86,-5.18
Cc1cc(NC(=O)CN2CCc3cnc(C)nc3C2)on1,-3.81,5.26,-27.9,2.68,7.75,1.8,9.39,-5.85,8.37,16.1,-7.97
CCc1[nH]ncc1C(=O)N1CCCN(Cc2cnn(C)c2)CC1,0.347,15.6,6.03,-6.37,-0.0979,5.68,8,21.9,5.71,18.8,-17.9
CCOC(=O)c1c(NC(=O)CN2CCN(C(C)=O)CC2)sc2c1CCC2,-3.66,7.89,9.52,4.99,-0.0974,-1.18,7,-11.1,4.25,13,-4.6
Cc1nc(CN2CC3(CCN(c4ncc(F)cn4)C3)CC2=O)cs1 (stereo not given),-1.99,0,8.52,6.6,-0.69,1.94,0.348,7.34,3.17,8.97,-4.69
CC[C@H](C)[C@H](NC(=O)c1ccccc1-n1cnnn1)C(=O)OC,-2.24,-4,6.42,-4.83,-14.2,-9.33,1.85,-2.35,-1.06,-12.8,1.23
CN(Cc1ccc(N2CCCCC2)cc1)Cc1noc(C(C)(C)C)n1,-2.34,-13,-0.29,2.11,0.492,0,13.8,9.08,-2.15,-6.17,-1.32
CN(C)Cc1nn(C)c2c1CCN(S(=O)(=O)c1cccs1)C2,-0.0797,13,2.64,-2.7,1.48,3.23,5.57,14.8,8.47,8.97,-7.57
O=C(NCC1CC1)[C@H]1CC[C@@H]2[C@@H](CCN2Cc2ccoc2)O1,-9.56,16.2,-3.1,26,4.99,3.23,4.72,-7.7,4.3,6.17,-12.2
Cc1cccc(CN2CCc3c(nc(N4CCCCC4C)[nH]c3=O)C2)n1 (stereo not given),-3.88,4.05,13,7.92,-3.36,0.232,9.36,13.8,7.53,9.09,2.2
O=C(c1ccc(C2CCCO2)s1)N1CCS(=O)(=O)CC1 (stereo not given),-1.4,18.9,-2.69,22.7,9.07,1.91,17.1,6.53,4.76,17.1,-2.6
CCC1=N[C@@]2(CC[C@@H]3CN(S(=O)(=O)CC(C)C)C[C@@H]32)C(=O)N1C,-0.279,10.4,4.02,2.43,-3.25,7.1,13.2,-9.27,5.29,16.7,-9.12
Cc1ccoc1C(=O)NCC(Cc1ccc(F)cc1)C(N)=O (stereo not given),-1.94,18.2,4.14,0.338,3.62,4.42,15.3,-1.29,7.62,23.5,-14.3
